The text below walks through data of PubChem BioAssay (NCATS).

In experiment [1] the target is Lysosomal acid glucosylceramidase (Homo sapiens) (UniProt P04062). The experiment can be described thus: Glucocerebrosidase-p2 (AID 348; in the data active = potency below about 10 µM; also: potency is read from the fitted curve at half-maximal effect). Conditions: purified GBA, blue fluorogenic substrate, 40 min. The procedure, abridged:
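Compounds titrated from 0.6 nM upwards against 0.2 nM enzyme in pH 5.9 citric acid/KH2PO4, taurocholate, tween-20; blue fluorogenic substrate 80 uM, 40 min room temperature, stopped and read Ex 365/Em 440 for AC50.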

Experiment [2] is described as follows: AP1 Signaling Pathway (AID 357).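 Also: ME-180 reporter cells stimulated with EGF at its EC50 level; % is scaled to controls: 0 for no effect and ±100 for the full control effect.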 The conditions noted are these: ME-180 AP-1-bla reporter, EGF-induced, beta-lactamase ratio, 5 h; at 7.69 µM (top of the series) unless noted. The essentials: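 Beta-lactamase reporter under AP-1 response element, ME-180 background. Stimulus: EC50 EGF. Compound exposure 5 h, 37 °C. Detection: CCF4, 2.5 h RT, 460/530 nm. Values: AC50 from titration.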

Experiment [3] is described as follows: NFAT Signaling Pathway (AID 444).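 Also: carbachol stimulus at about its EC50 of 1 µM final; % is scaled to controls: 0 for no effect and ±100 for the full control effect.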 The conditions noted are these: Jurkat NFAT-bla M1, carbachol, beta-lactamase ratio, 5 h; at 7.69 µM (top of the series) unless noted. The procedure, abridged:
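Jurkat cells carrying an NFAT-driven β-lactamase reporter and co-transfected muscarinic M1 receptor were treated with compound plus carbachol (1 uM final, an EC50 level) for 5 h at 37 °C. CCF4 loading followed for 1 h at RT; 460/530 nm ratio gave %activity.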

Experiment [4] is described as follows: Stat Signaling Pathway (AID 446).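 Also: ME-180 cervical cancer cells given 40 pM IL-6 alongside compound; SIE-controlled beta-lactamase reporter measured as 460/530 nm FRET emission ratio; % is scaled to controls: 0 for no effect and ±100 for the full control effect.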 Conditions: ME-180 (cervical carcinoma) SIE beta-lactamase reporter, IL-6 stimulated, 5 h; at 7.69 µM (top of the series) unless noted. The essentials:
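ME-180 cells carrying a SIE-driven beta-lactamase reporter are stimulated with 40 pM IL-6 for 5 h at 37C in the presence of compound. The 460/530 nm FRET substrate ratio is read after 2.5 h at RT. Data are normalised to 300 pM IL-6 and to 125 nM JAK inhibitor controls.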

For experiment [5], the target named is Glucocorticoid receptor (Homo sapiens) (UniProt P04150). The experiment can be described thus: GR-GFP Redistribution (AID 450;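 active = compounds whose dose series gives a full or clear partial fitted curve of increased nuclear translocation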; also: potency is read from the fitted curve at half-maximal effect). The conditions noted are these: U2OS GR-GFP nuclear translocation, laser cytometry, 2 h.
The target is the same in experiment [6]. Briefly: GR-EFC Redistribution (AID 451; calls by dose curve; also: potency is read from the fitted curve at half-maximal effect). The conditions noted are these: CHO-K1 GR-EFC translocation, beta-gal luminescence, 2 h. The procedure, abridged:
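CHO-K1 cells stably expressing nuclear-localized β-gal enzyme acceptor and GR fused C-terminally to the enzyme donor fragment; ligand-driven nuclear translocation restores β-gal by complementation. Compounds titrated up to 46 uM final, 2 h at 37 °C; luminescence read.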

For experiment [7], the target named is Mitogen-activated protein kinase 10 (Mus musculus) (UniProt Q61831). The experiment can be described thus: JNK3 AlphaScreen Assay (AID 530).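 Also: kinase came from lysate of stimulated human HepG2 cells; signal reports phosphorylation of biotinylated GST-cJun 1-79 at Ser73 with 10 µM ATP; % is scaled to controls: 0 for no effect and ±100 for the full control effect.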 Conditions: JNK3 lysate, c-Jun phosphorylation; series mostly up to 57.1 µM. The procedure, abridged: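 Inhibitors reduce antibody binding to phosphorylated biotin-cJun, lowering AlphaScreen luminescence. Lysates from HepG2 cells pre-activated by IL-1beta plus TNF-alpha supplied JNK3; compounds were titrated.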
A general note: Bead proximity is the source of the signal in Alpha formats.

For experiment [8], the target named is 3',5'-cyclic-AMP phosphodiesterase 4B (Homo sapiens) (UniProt Q07343). The experiment can be described thus: qHTS Assay for Inhibitors of PDE-IV (AID 607; active = well fitted activation curve with a large enough effect in the main read-out, with a control signal flat, not every such curve was filed as active; also: % of control where 0% means no effect). Conditions: HEK293 ACTOne CNG channel cells, membrane potential fluorescence; series mostly up to 22.9 µM. The procedure, abridged:
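HEK293 ACTOne cells with CNG channel (1000/well), endogenous PDE4; membrane potential dye, compounds up to 22.9 uM final. Fluorescence Ex 535/Em 590; RO 20-1724 (100 uM final) as reference.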
In general terms: Quantitative high-throughput screening tests each substance at several concentrations.

Experiment [9] addresses Cytochrome P450 3A4 (Homo sapiens) (UniProt P08684). The experiment can be described thus: qHTS Assay for Inhibitors and Substrates of Cytochrome P450 3A4 (AID 884; active = well fitted curve in the direction sought with a large enough effect; an effect the other way counts as inactive or inconclusive; also: potency is read from the fitted curve at half-maximal effect; nearly all actives have a fitted effect of over 50% in size). The conditions noted are these: recombinant CYP3A4, Luciferin-PPXE luminescence; series mostly up to 57.1 µM. The procedure, abridged:
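20 nM human CYP3A4 with 25 uM Luciferin-PPXE (at KM) in 200 mM KPO4, preincubated 10 min with compound; NADPH regeneration started a 60 min RT reaction. Luciferin detected by luminescence, normalized to 57 uM ketoconazole as full inhibition.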

Experiment [10] has the same target. The experiment can be described thus: qHTS Assay for Activators of Cytochrome P450 3A4 (AID 885; active = well fitted curve in the direction sought with a large enough effect; an effect the other way counts as inactive or inconclusive; also: nearly all actives have a fitted effect of over 65% in size). Conditions: recombinant CYP3A4, Luciferin-PPXE luminescence, 60 min; series mostly up to 57.1 µM. The essentials:
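Human CYP3A4 (20 nM) with Luciferin-PPXE at 25 uM (its KM) in 200 mM KPO4; 10 min compound preincubation, then NADPH regeneration and 60 min reaction at RT. Luciferin read by luminescence; normalized to 57 uM ketoconazole full inhibition.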

Experiment [11] concerns the target Cytochrome P450 2C19 (Homo sapiens) (UniProt P33261). Briefly: qHTS Assay for Inhibitors and Substrates of Cytochrome P450 2C19 (AID 899; active = well fitted curve in the direction sought with a large enough effect; an effect the other way counts as inactive or inconclusive; also: potency is read from the fitted curve at half-maximal effect; nearly all actives have a fitted effect of over 60% in size). The conditions noted are these: recombinant CYP2C19, luciferin-H EGE luminescence; series mostly up to 57.1 µM. The procedure, abridged: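 NADPH-dependent conversion of Luciferin-H EGE (10uM, at KM) by 5nM enzyme in 50mM KPO4, 60 min at 37C following 10 min compound preincubation. Stopped with luciferin detection buffer; luminescence read after 20 min.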

Experiment [12] is described as follows: Confirmation and Secondary Assay for Modulators of Hemoglobin Beta Chain Splicing at IVS2 654 locus (AID 910; active = well fitted curve in the direction sought with a large enough effect; an effect the other way counts as inactive or inconclusive;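 also: per-well total GFP intensity by laser scanning cytometry after 2-day treatment; % of control where 0% means no effect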). Conditions: HeLa EGFP-654 splicing reporter, GFP fluorescence, 48 h; series mostly up to 38.3 µM. The procedure, abridged: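 HeLa cells stably carrying EGFP interrupted by mutant beta-globin IVS2-654 intron (CMV-driven) were treated with compound for 2 days at 37C; corrected splicing was scored as total peak GFP intensity per well (488 nm excitation, 500-520 nm emission).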

Experiment [13] can be described thus: Confirmation and Secondary Assay for Modulators of Hemoglobin Beta Chain Splicing at IVS2 705 locus (AID 930; active = well fitted curve in the direction sought with a large enough effect; an effect the other way counts as inactive or inconclusive;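 also: HeLa cells stably expressing the EGFP-705 splicing reporter; GFP fluorescence per well restored by corrected splicing of the IVS2-705 intron in EGFP; % of control where 0% means no effect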). The conditions noted are these: HeLa EGFP-705 splicing reporter, GFP fluorescence, 48 h; series mostly up to 38.3 µM. The essentials:
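Fluorescence gain (488 nm laser, 500-520 nm PMT) reflects restored correct splicing of a mutant IVS2-705 intron inside EGFP in stably transfected HeLa cells after 2-day compound treatment.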

Experiment [14] in a line: Primary qHTS for small molecule stabilizers of the endoplasmic reticulum resident proteome: Secreted ER Calcium Modulated Protein (SERCaMP) assay (AID 1508630; active = well fitted curve in the direction sought with a large enough effect; an effect the other way counts as inactive or inconclusive; also: % is scaled to controls: 0 for no effect and ±100 for the full control effect). Conditions: SH-SY5Y GLuc-SERCaMP (Gaussia luciferase released on ER calcium loss) secretion, thapsigargin, luminescence; series mostly up to 38.4 µM. The essentials:
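GLuc-SERCaMP-expressing SH-SY5Y cells, pretreated 16 h with compound, are challenged with thapsigargin to empty ER calcium stores; after 4 h, coelenterazine is added directly to the medium and luminescence is imaged.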

Values without a mark were called inactive. Results filed as inconclusive are left out. Active and inactive are the calls of the source. Unless noted, calls follow the shape of the dose curve; as a rule, active = well fitted curve in either direction with a large enough effect (not every such curve was filed as active); inconclusive = small, poorly fitted or top-dose-only effect, or another doubt; inactive = flat fitted curve, though single readings scatter. Some results are limits rather than exact numbers.

Glucocorticoid receptor (Homo sapiens), sequence (P04150 whole entry, looked up): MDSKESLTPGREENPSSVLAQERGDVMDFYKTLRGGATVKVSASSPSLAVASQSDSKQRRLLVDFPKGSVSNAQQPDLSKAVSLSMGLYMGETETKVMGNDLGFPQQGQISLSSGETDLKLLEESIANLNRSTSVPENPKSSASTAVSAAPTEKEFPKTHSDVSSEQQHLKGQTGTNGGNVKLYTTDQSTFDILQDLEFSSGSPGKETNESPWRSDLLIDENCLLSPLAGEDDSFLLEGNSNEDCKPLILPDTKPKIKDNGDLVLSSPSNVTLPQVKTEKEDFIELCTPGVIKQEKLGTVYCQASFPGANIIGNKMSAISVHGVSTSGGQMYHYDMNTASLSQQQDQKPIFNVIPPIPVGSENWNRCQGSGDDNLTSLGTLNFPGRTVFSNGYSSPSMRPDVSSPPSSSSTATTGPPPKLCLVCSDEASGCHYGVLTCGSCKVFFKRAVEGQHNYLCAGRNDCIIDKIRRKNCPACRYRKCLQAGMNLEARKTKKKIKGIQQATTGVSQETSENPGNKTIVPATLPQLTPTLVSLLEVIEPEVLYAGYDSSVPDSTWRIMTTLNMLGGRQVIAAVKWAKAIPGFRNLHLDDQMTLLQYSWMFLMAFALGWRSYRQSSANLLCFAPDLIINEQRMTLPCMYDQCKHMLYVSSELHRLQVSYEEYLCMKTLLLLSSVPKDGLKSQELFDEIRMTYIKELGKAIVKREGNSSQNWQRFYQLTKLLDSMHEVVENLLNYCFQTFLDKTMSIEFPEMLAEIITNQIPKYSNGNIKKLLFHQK
3',5'-cyclic-AMP phosphodiesterase 4B (Homo sapiens), sequence (Q07343 whole entry, looked up): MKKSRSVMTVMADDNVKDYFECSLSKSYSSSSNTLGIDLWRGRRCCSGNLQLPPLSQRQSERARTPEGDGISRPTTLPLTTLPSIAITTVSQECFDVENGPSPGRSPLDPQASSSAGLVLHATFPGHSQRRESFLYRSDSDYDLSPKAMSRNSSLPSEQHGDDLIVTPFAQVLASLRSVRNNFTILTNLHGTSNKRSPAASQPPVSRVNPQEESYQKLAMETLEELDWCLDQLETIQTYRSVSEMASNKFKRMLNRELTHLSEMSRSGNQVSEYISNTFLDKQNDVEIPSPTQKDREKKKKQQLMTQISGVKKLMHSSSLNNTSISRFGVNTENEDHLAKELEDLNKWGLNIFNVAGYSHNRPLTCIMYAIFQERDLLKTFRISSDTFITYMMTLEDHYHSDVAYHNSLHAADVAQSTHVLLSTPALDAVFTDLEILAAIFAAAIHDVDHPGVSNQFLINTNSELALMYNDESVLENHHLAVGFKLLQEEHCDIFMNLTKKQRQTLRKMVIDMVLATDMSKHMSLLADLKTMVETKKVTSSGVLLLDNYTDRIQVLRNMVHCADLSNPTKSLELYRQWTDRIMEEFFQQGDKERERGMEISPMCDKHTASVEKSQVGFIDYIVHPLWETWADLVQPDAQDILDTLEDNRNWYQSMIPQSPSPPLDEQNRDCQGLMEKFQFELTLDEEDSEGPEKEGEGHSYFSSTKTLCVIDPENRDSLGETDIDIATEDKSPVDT
Lysosomal acid glucosylceramidase (Homo sapiens), sequence (P04062 whole entry, looked up): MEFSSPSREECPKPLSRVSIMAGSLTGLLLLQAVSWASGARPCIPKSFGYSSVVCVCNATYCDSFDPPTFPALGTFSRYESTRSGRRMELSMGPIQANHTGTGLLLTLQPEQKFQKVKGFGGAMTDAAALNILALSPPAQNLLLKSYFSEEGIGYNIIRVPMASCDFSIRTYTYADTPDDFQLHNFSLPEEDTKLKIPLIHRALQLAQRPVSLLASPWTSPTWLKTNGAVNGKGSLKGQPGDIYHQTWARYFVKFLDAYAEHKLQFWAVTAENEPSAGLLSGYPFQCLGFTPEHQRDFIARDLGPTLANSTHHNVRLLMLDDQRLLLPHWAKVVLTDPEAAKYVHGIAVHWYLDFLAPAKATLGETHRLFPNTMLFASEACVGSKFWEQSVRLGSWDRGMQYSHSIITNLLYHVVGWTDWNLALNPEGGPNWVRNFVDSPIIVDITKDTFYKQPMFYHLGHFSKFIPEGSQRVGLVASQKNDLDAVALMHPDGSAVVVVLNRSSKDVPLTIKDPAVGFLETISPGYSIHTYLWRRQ
Cytochrome P450 3A4 (Homo sapiens), sequence (P08684 whole entry, looked up): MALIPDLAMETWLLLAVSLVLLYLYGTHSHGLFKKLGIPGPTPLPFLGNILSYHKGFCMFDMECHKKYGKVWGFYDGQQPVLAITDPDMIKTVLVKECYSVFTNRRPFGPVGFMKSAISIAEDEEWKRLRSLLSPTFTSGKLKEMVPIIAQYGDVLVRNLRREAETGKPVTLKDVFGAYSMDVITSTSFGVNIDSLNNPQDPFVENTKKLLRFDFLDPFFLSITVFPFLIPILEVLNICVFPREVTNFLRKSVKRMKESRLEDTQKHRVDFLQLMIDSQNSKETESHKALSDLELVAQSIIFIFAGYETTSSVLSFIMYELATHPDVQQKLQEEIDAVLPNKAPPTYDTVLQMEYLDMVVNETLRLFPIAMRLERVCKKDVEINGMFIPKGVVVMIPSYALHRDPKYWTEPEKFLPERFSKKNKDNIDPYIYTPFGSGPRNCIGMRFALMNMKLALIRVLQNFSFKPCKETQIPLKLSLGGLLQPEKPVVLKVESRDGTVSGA
Cytochrome P450 2C19 (Homo sapiens), sequence (P33261 whole entry, looked up): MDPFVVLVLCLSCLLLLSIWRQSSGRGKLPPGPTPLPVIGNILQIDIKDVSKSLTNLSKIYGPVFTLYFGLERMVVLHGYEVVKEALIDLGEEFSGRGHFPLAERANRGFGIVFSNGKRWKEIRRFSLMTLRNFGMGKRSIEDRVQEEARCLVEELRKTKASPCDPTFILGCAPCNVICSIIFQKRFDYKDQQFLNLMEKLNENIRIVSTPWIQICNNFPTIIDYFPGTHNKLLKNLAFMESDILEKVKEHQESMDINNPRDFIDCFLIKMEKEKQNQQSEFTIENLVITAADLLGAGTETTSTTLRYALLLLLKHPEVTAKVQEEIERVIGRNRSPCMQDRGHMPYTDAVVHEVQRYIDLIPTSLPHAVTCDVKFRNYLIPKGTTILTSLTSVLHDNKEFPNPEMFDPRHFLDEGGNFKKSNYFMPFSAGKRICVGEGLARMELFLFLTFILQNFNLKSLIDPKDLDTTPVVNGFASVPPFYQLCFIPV

Consider `Cc1cccc(CNc2cc(-c3cccc(C#N)c3)ncn2)c1`, for which the Potency was above 11.4 µM in experiment [1]; above 46 µM in [5]; above 46 µM in experiment [6]; 7.94 µM (active) in experiment [9]; 6.31 µM (active) in [11]. The activity change, negative = inhibition was -11.1% in [2] and 7.94% in [3]. The activity, negative = inhibition in experiment [4] was -3.7%. The Potency entry in [7], in experiment [8], in experiment [10] and in experiment [12] was “inactive” each time. Moreover, the call in [13] and in [14] was inactive.

Take `COc1ncc2nc(C)c(=O)n(Cc3cccs3)c2n1`: the Potency in [1] was above 11.4 µM; in experiment [5], above 9.22 µM; in [6], above 46 µM. Moreover, the values for the activity change, negative = inhibition in experiment [2] and in experiment [3] were -2.91% and -7.05%, respectively. Further, the activity, negative = inhibition in experiment [4] was -7.75%. The Potency result in experiment [7] and in experiment [8] was “inactive” each time. The result in experiment [14] was inactive.

As to `COc1ccc(Oc2ncc3ncc(=O)n(Cc4cccc(OC)c4)c3n2)cc1`, the Potency in [1] was above 11.4 µM; in experiment [5], above 9.22 µM; in [6] it was above 46 µM. In addition, the activity change, negative = inhibition in experiment [2] was -25.4%; in experiment [3], -6.25%. Besides, in [4], the activity, negative = inhibition is -3%. The Potency result in [7] and in [8] was “inactive” in each case. In [14], the outcome was inactive.

As to `COc1ncc2nc(-c3ccc(Cl)cc3)c(=O)n(CCc3ccccc3)c2n1`, the results for the Potency in experiment [1], in experiment [5] and in experiment [6] were above 11.4 µM, above 9.22 µM and above 46 µM, respectively. Also, the activity change, negative = inhibition in experiment [2] is -3.59%; in experiment [3], -9.46%. For the same molecule, the activity, negative = inhibition in experiment [4] was 1.11%. In addition, the Potency result in experiment [7] and in experiment [8] was “inactive” in each case. Further, the result in experiment [14] was inactive.

On to `COc1ncc2nc(-c3ccc(F)cc3)c(=O)n(CCC#N)c2n1`, for which the Potency in experiment [1] is above 11.4 µM; in [5], above 9.22 µM; in [6] it was above 46 µM. Besides, the activity change, negative = inhibition in experiment [2] was 13.2%; in experiment [3] it was -5.63%. Besides, the activity, negative = inhibition in experiment [4] was -0.246%. The Potency entry in experiment [7] and in experiment [8] was “inactive” throughout. The outcome in [14] was inactive.

For `COc1cccc(Cn2c(=O)c(-c3cccc(Cl)c3)nc3cncnc32)c1`, the Potency in [1] is above 11.4 µM; in experiment [5], above 9.22 µM; in [6], above 46 µM. Further, the activity change, negative = inhibition in [2] was -20.4%; in [3] it was -10.8%. Further, the activity, negative = inhibition in experiment [4] is -8.57%. Also, the Potency result in experiment [8] is “inactive”. Further, the outcome in [14] was inactive.

With `O=c1c(-c2ccc(F)c(F)c2)nc2cncnc2n1Cc1ccc(F)cc1`, the Potency in experiment [1] is above 11.4 µM; in experiment [5], above 9.22 µM; in experiment [6] it was above 46 µM. The activity change, negative = inhibition is 2.91% in experiment [2] and -2.88% in [3]. The activity, negative = inhibition in [4] was 1.58%. The Potency entry in experiment [7] and in [8] was “inactive” throughout. Also, in [14], the result was inactive.
